This is a sample that favours compounds with a hit; in the whole collection about 4.4% have one here.
PfHsp90 set2 = reduces growth (ATP signal) of yeast expressing P. falciparum Hsp90; S. cerevisiae expressing PfHsp90, BacTiter-Glo ATP, 48 h; yeast lacking PDR1 and PDR3 efflux regulators; inhibition, % at 9.4 µM; 310,000 tested, 0.32% active;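 active = every replicate shows inhibition above about 80%, whatever the replicate mean, limit read from the data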;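 also: 0% = DMSO neutral controls and 100% = 20 µM radicicol positive controls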
tim23-1 inh = growth inhibitors of tim23-1 mutant yeast; 330,000 tested, 1.3% active; S. cerevisiae tim23-1 growth, BacTiter-Glo luminescence, 24 h; inhibition, % at 20 µM;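 active = growth inhibition of the mutant yeast at or above 50%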;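 also: temperature-sensitive mutant grown at 25 °C; plate controls were DMSO-treated mutant yeast for no effect and medium wells lacking yeast for full effect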
SUMO Mot1 rescue = blocks SUMOylation pathway, rescuing yeast Mot1-301 growth; growth rescue, % at 18.8 µM; 320,000 tested, 1% active; S. cerevisiae Mot1-301 growth rescue, ATP luminescence, 38.5C; percent above DMSO median, 100 means doubled;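 active = every valid replicate shows activation above 250% relative to neutral control wells; inactive = the rest, any valid replicate at or below 250%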;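 also: OY570 slx delta 5 strain wells were the positive control but not used for scaling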
TIM10 inh = growth inhibitors of TIM10 yeast strain. 330,000 tested, 1.4% active. S. cerevisiae TIM10 strain growth, BacTiter-Glo luminescence, 24 h. inhibition, % at 10 µM;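 active = inhibition of 40% or more at the single tested concentration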;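 also: wild-type TIM10 isogenic control strain grown at permissive 25 °C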
tim10-1 inh = inhibits growth of tim10-1 mutant yeast; S. cerevisiae tim10-1 ts strain growth, BacTiter-Glo, 24 h; inhibition, % at 20 µM; 330,000 tested, 2.2% active;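 active = inhibition of at least 40%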;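 also: mutant grown at 25 °C; 0% = DMSO wells with yeast and 100% = wells holding no yeast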
Yeast Mot1 SUMO = inhibits SUMO pathway, affecting Mot1-301 yeast growth; AID 493004; 2,300 tested, under 10 active; growth activity, percent, % at 42 µM; shares compounds with SUMO Mot1 rescue; S. cerevisiae Mot1-301 galactose growth, ATP luminescence, 24 h; -100 = growth of slx-deleted rescue strain;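 active = Signal drops as the depositor expects, and the fitted half-maximal dose is no more than ten times the top valid tested dose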;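 also: more negative values mean stronger growth rescue toward the control strain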
The depositor's hits bear a star; . = not tested or not shown; + = active, no number; [ ] = another dose, or the depositor's remark.

SMILES | PfHsp90 set2 | tim23-1 inh | SUMO Mot1 rescue | TIM10 inh | tim10-1 inh | Yeast Mot1 SUMO
CCOc1ccc(S(=O)(=O)N2CCN(C(=O)CN3C(=O)NC4(CCCC4)C3=O)CC2)cc1 | . | 15.3 | 666.2* | -2.9 | 2.9 | -0.5
Cc1c(OC(C)C(=O)N2C[C@H]3C[C@@H](C2)c2cccc(=O)n2C3)ccc2c3c(c(=O)oc12)CCCC3 (some centres undefined) | 15.9 | 11.6 | 683.9* | 2.9 | 8.5 | 0.6
Cc1ccc(-n2nc3c(=O)n(CCCC(=O)NCc4cccc(F)c4)nc(C)c3c2C)cc1 | 4.8 | 7.2 | 597.4* | 8.5 | 4.7 | -0.1
O=C(Cc1ccc2c(c1)OCCO2)Nc1cc(Cl)ccc1N1CCOCC1 | . | 19.4 | . | 9.5 | 11.5 | .
Cn1c(=O)[nH]c(=O)c2c1nc(NCCN)n2CCOc1ccccc1 | -24.2 | -15.8 | 460.6* | -2.5 | -5.9 | -0.7
COc1ccc(CCNc2oc(-c3ccccc3OC)nc2C#N)cc1OC | -3.5 | 32.6 | 7.7 | 1.1 | 0.5 | .
Cc1ccc(/C=C2\SC(N3CCCC3)=NC2=O)cc1 | . | 24.0 | 477.1* | 29.3 | 22.4 | -0.5
Cc1nn(C)cc1S(=O)(=O)NCc1ccc2c(c1)OCO2 | 1.0 | 8.1 | 7.1 | -4.0 | 2.1 | .
O=C(Nc1ccc2oc(-c3ccccc3F)nc2c1)c1ncn[nH]1 | -7.4 | 10.4 | + | 1.4 | 13.6 | 0.9
CCCCC(O)(c1ccc(F)cc1)C(CN1CCOCC1)c1ccc(Cl)cc1 (centres undefined) | -10.0 | 27.4 | 536.5* | 15.6 | 17.6 | -0.3[21 µM]
COCCOC(=O)c1[nH]c2c(c1C)C(=O)C(C(=O)OC)C(C)C2 (centres undefined) | 0.7 | 6.6 | 0.3 | 1.3 | -8.4 | .
NC(=O)C1=C[C@@H](c2ccc(Br)cc2)C[C@@H](OCCCCO)O1 | . | 10.6 | 554.0* | -1.2 | 13.4 | 0.6
Cc1ccc(N2C(=O)c3cccc4c(N5CCN(C)CC5)ccc(c34)C2=O)c2cccnc12 | . | 35.0 | 701.8* | 22.1 | 16.5 | -0.5
Cc1ccc2c(c1)N(CC(=O)NCC1CCCO1)C(=O)C(C)O2 (centres undefined) | -6.9 | 3.1 | 521.8* | -8.0 | 6.8 | 0.3
Cc1cccc(NC(=O)COC(=O)CC2CCCC2)c1C | -0.3 | 26.4 | . | 6.8 | 7.0 | .
O=C(CCl)N(Cc1cc(=O)[nH]c2ccccc12)c1ccccc1 | 8.2 | -15.7 | 490.8* | 1.1 | -1.2 | 0.1
O=C(NCC1CCCO1)C1CC(c2ccc(Cl)c(Cl)c2)=NO1 (centres undefined) | 6.4 | 17.5 | 869.9* | -3.7 | 22.1 | 0.2
CCOc1ccc(OCC)c(NC(=O)C2COc3ccccc3O2)c1 (centres undefined) | -39.8 | -4.8 | 824.4* | -7.7 | -2.3 | 0.0
O=C(CCCCCn1c(=O)[nH]c2ccsc2c1=O)NCc1ccc(F)cc1 | 65.4 | -3.1 | 883.0* | -7.6 | 17.1 | 0.4
COC(=O)[C@@H]1C[C@@H]2CC[C@@H](O)C[C@@H]2N1Cc1ccc(N2CCN(C)CC2)cc1 | 11.9 | 2.7 | 522.1* | 1.5 | 7.0 | 0.0
O=S(=O)(NCc1ccccc1)c1ccc(S(=O)(=O)N(Cc2ccccn2)Cc2ccco2)cc1 | -13.1 | -19.2 | 840.9* | -7.6 | -12.0 | 0.1
CC(C)C(=O)N1CCN(c2ccccc2NC(=S)NC(=O)/C=C/c2ccco2)CC1 | -1.6 | 4.6 | -3.8 | -18.0 | -0.5 | .
COc1ccc(-c2sc3ccccc3c2/C=C/c2ccc(OC)c(OC)c2)cc1 | 6.0 | 27.0 | 3.2 | 10.4 | 3.6 | .
Cc1cccc(NC(=O)C2CCCN(S(=O)(=O)c3ccc4[nH]c(=O)ccc4c3)C2)n1 (centres undefined) | 26.5 | 1.2 | 8.6 | 3.8 | -2.8 | .
O=c1c2ccccc2nc(SCc2nnc(-c3ccccc3)o2)n1-c1ccc(F)cc1F | -19.6 | 22.2 | 465.9* | -26.0 | 11.0 | 0.0
SMILES | PfHsp90 set2 | tim23-1 inh | SUMO Mot1 rescue | TIM10 inh | tim10-1 inh | Yeast Mot1 SUMO
CC(=O)Nc1nn(C)c2nc3ccc(C)cc3cc12 | -14.8 | -7.8 | 479.1* | 9.7 | 5.0 | 0.3
CC(C)(C)Cc1nc(-c2ccccn2)no1 | . | 11.6 | 391.9* | 7.2 | 15.0 | 0.1
Cc1cc(C)c(C)c(OCCN2CC(C)OC(C)C2)c1 (centres undefined) | -13.2 | 7.1 | 16.5 | -14.8 | 3.8 | .
COc1ccc2[nH]c3c(c2c1)CCN1C(=O)C(CC(=O)NCCCn2ccnc2)C[C@H](C(=O)N2CCCCC2)[C@@]31CCc1ccccc1 (some centres undefined) | 23.0 | 19.0 | . | -1.1 | 1.3 | .
COc1cccc(N=Nc2c(C)[nH]n(-c3ccccc3)c2=O)c1 | -1.4 | 16.9 | 0.0 | -3.1 | -14.7 | .
CN1C(=O)/C(=C/c2ccc(OCc3ccccc3F)cc2)NC1=S | -7.4 | -9.6 | 375.4* | -4.1 | -18.0 | -0.4
Cc1c(C(=O)O)sc(S(=O)(=O)N2CCN(C(=O)CCc3ccccc3)CC2)c1C(=O)O | . | 7.4 | . | 10.3 | -1.3 | .
CC1(OC(=O)CCc2ccccc2)C(=O)C=C2C=C(c3ccc(C#N)cc3)N(c3ccccc3)C=C2C1=O (centres undefined) | 8.9 | 21.7 | 10.8 | 6.5 | 13.6 | .
Cc1ccc(-c2nnc(N(C)C(=O)c3cccnc3)s2)cn1 | 16.4 | -7.2 | 40.6 | 13.6 | -1.9 | .
COc1ccc(/C=C(/C#N)S(=O)(=O)c2ccc(C)cc2)cc1 | -26.4 | 8.3 | + | 33.8 | 26.3 | 0.2[21 µM]
Oc1ccc2ccccc2c1N=Nc1ccccc1F | -10.7 | 22.3 | 3.7 | -4.7 | 12.5 | .
CCOC(=O)c1[nH]c2ccc(F)cc2c1NC(=O)CCN1CCOCC1 | -6.9 | -13.6 | 383.0* | 15.0 | 11.2 | 0.0
CCCCC(c1nnnn1C(C)C)N1CCN(C(=O)c2ccco2)CC1 (centres undefined) | 20.4 | 15.7 | 6.6 | 8.7 | 19.3 | .
O=C(Nc1ccc2[nH]c(=O)[nH]c2c1)c1c(F)c(F)c(F)c(F)c1F | 0.1 | -6.3 | 613.3* | -5.1 | 13.4 | 0.5
Cc1nn(-c2ccccc2[N+](=O)[O-])c(=O)c2ccccc12 | -0.7 | 4.9 | 3.4 | 4.9 | -14.5 | .
CCC(C)c1ccc(NC(=O)CN(C)CC(=O)Nc2cccc(OC)c2)cc1 (centres undefined) | -0.6 | 20.2 | -3.0 | 8.0 | -2.9 | .
O=C(O)C(C(O)c1ccccc1)[n+]1ccccc1 (centres undefined) | -11.2 | 11.5 | -10.2 | -1.6 | 5.8 | .
C/C(=N/Nc1ccc(F)cc1)c1ccc(Cl)s1 | 4.5 | 48.7 | 384.4* | 2.4 | 37.9 | 0.0
Cc1ccc(C#N)c(SCc2ccccc2F)n1 | . | 10.5 | 13.3 | 11.8 | 1.8 | .
COc1ccccc1N/C=C/c1onc(C)c1[N+](=O)[O-] | 0.0 | 12.0 | -22.4 | 22.9 | 22.3 | .
C=CCOc1ccc(/C=C/C(=O)OCc2csc(CC(=O)Nc3ccccc3C)n2)cc1 | -3.9 | 8.7 | 118.8 | -11.2 | -8.7 | .
O=C(Nc1ccc(N2CCOCC2)c(Cl)c1)c1ccc([N+](=O)[O-])o1 | -13.9 | . | . | . | . | .

Screens deposited in PubChem by several laboratories.
